Calls of active or inactive are those of the source. How the source made its calls: active means hit-call score of the fitted dose curve at least 0.9, where 1 is the maximum; inactive means score below 0.9.

Read-out in the test: Monocyte Chemoattractant Protein-1 (MCP1), CCL2 (gene 6347)
Description: BSK_SAg_MCP1: BioMAP Diversity Plus: SAg Assay for Monocyte Chemoattractant Protein-1 (MCP1) Biomarker Activity (AID 2283090). Particulars: primary human HUVEC with PBMC; actives raise or lower the signal. The procedure: BSK_SAg is a cell-based, multiplexed-readout assay that uses umbilical vein endothelium and peripheral blood mononuclear cells, a human vascular primary cell co-culture, with measurements taken at 24 hours after chemical dosing in a 96-well plate.BSK_SAg_MCP1 is an assay component measured in the BSK_SAg assay. It measures MCP-1 antibody related to regulation of gene expression using ELISA technology.Data from the assay component BSK_SAg_MCP1 was analyzed into 1 assay endpoint. This assay endpoint, BSK_SAg_MCP1, was analyzed with bidirectional fitting relative to DMSO as the negative control and baseline of activity. Using a type of binding reporter, gain or loss-of-signal activity can be used to understand changes in the signaling as they relate to the gene CCL2. Furthermore, this assay endpoint can be referred to as a primary readout, because this assay has produced multiple assay endpoints where this one serves a signaling function. To generalize the intended target to other relatable targets, this assay endpoint is annotated to the cytokine intended target family, where the subfamily is chemotactic factor.
The levels of cell surface (or secreted, indicated by the prefix "s") biomarker endpoints were measured by ELISA. Overt cytotoxicity to cells in confluent adherent cultures (all systems other than the BT system) was assessed by measuring total protein levels using sulforhodamine B (SRB) staining in parallel cultures at the time of biomarker measurements, indicated as SRB endpoints. For proliferation assays for adherent cell types, individual cell types are cultured at sub-confluence and relative cell numbers quantified by SRB staining at time points optimized for each system (48 h: 3C and CASM3C systems; 72 h: BT and HDF3CGF systems; 96 h: SAg system). SRB was performed by staining cells with 0.1% SRB after fixation with 10% TCA and reading wells at 560 nm.Viability and proliferation of PBMC (T cells) was quantified by Alamar Blue reduction for the SAg and BT systems. For PBMC viability (referred to as PBMC Cytotoxicity within the assay endpoint names), cells were plated (75,000/well in a 96-well plate) and then chemical samples added for 1 h before addition of activators, SEB and TSST-1 (20 ng/mL final concentration each). Cells were incubated for 90 h. Then, Alamar Blue (20 uL/well) (Invitrogen, Cat DAL1100) was added for 6 h, and the plates were read with a fluorescence microplate reader at 546/580 nm (excitation/emission). For PBMC proliferation, cells were plated and activated as above but incubated for only 16 h prior to addition of Alamar Blue. Plates were read after 6 h.
In the case of `C=CC(=O)NC(C)(C)C`, the result was inactive.

Turning to `c1ccc2sc(SSN3CCOCC3)nc2c1`, the result was inactive. The same measure, in the same setting: the same measure for `CCCC(C)C(=O)OCC` (stereo not given): “inactive”. Still for that read-out and setting: the same measure for `Oc1ccc(/C=C/c2cc(O)cc(O)c2)cc1`: “inactive”; for `O=C(Oc1ccccc1)c1ccccc1C(=O)Oc1ccccc1`: “inactive”. On to `Nc1ccc(C(=O)O)cc1`, for which the outcome was inactive. For the molecule `O=C1CCCCCCCCCCCN1`, the result was inactive.

As to `C=C(C)C(=O)OCCCCCCCCCCCC`, the result was inactive. Turning to `CC=C(C)C=CC=C(C)C`, the AC50 (commonly the midpoint of the concentration-response curve, whichever way the signal moves) is 2.58 µM (active). Consider `CCCCCCCCC(CO)CCCCCC` (stereo not given), for which the outcome was inactive. `C=CC(=O)OCC(C)OCC(C)OCC(C)OC(=O)C=C` (stereo not given): the AC50 was 10.5 µM (active). Same read-out and setting: the same measure for `Oc1c(Cl)cc(Cl)c(Cl)c1Cl`: 31.2 µM (active). For `CCOC(=O)/C=C\C(=O)OCC`, the result was inactive.

Turning to `Cc1ccc([N+](=O)[O-])cc1N`, the outcome was inactive. Still for that read-out and setting: as for `COc1ccc(C(=O)c2ccccc2)c(O)c1`, the entry is “inactive”. Same read-out and setting: the same measure for `CCC1(C)C(=O)N(Cl)C(=O)N1Cl` (stereo not given): “inactive”; for `c1ccc2c(c1)[nH]c1ccccc12`: “inactive”; for `O=C1CCCCCCCCCCC1`: “inactive”. Same read-out and setting: as for `Fc1ccc(Br)cc1`, the entry is “inactive”. In the case of `Cc1c(O)cccc1O`, the result was inactive.

For the molecule `CC/C=C\CCOC(=O)c1ccccc1O`, the AC50 was 28.5 µM (active). Same read-out and setting: as for `C=CC(=O)OCCCCCCOC(=O)C=C`, the figure is 11 µM (active).

As for `CC(Cl)COP(=O)(OCC(C)Cl)OCC(C)Cl` (stereo not given), the outcome was inactive. `CC/C=C\C/C=C\C/C=C\CCCCCCCC(=O)OC`: the AC50 was 33.8 µM (active).

Regarding `CCN1CN(CC)CN(CC)C1`, the outcome was inactive. The same measure, in the same setting: the same measure for `Nc1cccc(N)n1`: “inactive”; for `C1CNCCN1`: “inactive”. Still for that read-out and setting: the same measure for `CC1(C)CC(O)CC(C)(C)N1[O]`: “inactive”. The same measure, in the same setting: the same measure for `Clc1cc(Cl)c(Cl)c(Cl)c1Cl`: “inactive”; for `CCCCCCC=O`: “inactive”.

For the molecule `CCc1cccc(C)c1N(C(=O)CS(=O)(=O)O)C(C)COC` (stereo not given), the result was inactive. On to `C[N+](C)(C)CCCNS(=O)(=O)C(F)(F)C(F)(F)C(F)(F)C(F)(F)C(F)(F)C(F)(F)C(F)(F)C(F)(F)F`, for which the outcome was inactive.

Turning to `O=C(Cl)c1c(Cl)c(Cl)c(C(=O)Cl)c(Cl)c1Cl`, the result was inactive. On the same count and under the same terms, the same measure for `CC1=CC=C(C(C)C)CC1`: “inactive”. Still for that read-out and setting: as for `C=CC(=O)OCCCCCCCC(C)C`, the entry is “inactive”; as for `CCOC(=O)C1=NN(c2ccc(Cl)cc2Cl)C(C)(C(=O)OCC)C1` (stereo not given), “inactive”; as for `CC(c1cc(C(C)(C)C)cc(C(C)(C)C)c1O)c1cc(C(C)(C)C)cc(C(C)(C)C)c1O`, “inactive”. Same read-out and setting: the same measure for `Oc1ccccc1Cc1ccccc1O`: “inactive”; for `CCCCCC1=CCCC1=O`: “inactive”; for `C=CCCCCCCCCC=O`: “inactive”.

(Values after PubChem BioAssay (EPA / NIEHS).)
